PubChem BioAssay AID1159580 (chemical genetic matrix, 2015)
Where “and” joins values, the source holds several entries; their conditions need not be identical. Equal values may be shown once. In all, about 5,500 compounds went through this assay and about 2,000 (36%) were called active. Inconclusive results (about 18%) are left out. No stated cut-off is given here; in the data, active means normalized growth mostly below about 0.91 (no sharp cut-off); inconclusive means no clear call, values can overlap the other calls; inactive means mostly above about 0.92. Some of the results follow.

Test: chemical genetic growth profiling, strain panel (AID 1159580);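 further: tested at 20 µM; growth read once vehicle control cultures reached saturation at 30 °C; 1 = growth at the plate median or of vehicle wells; lower values mean less growth of the strain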
Settings: S. cerevisiae deletion strains, growth OD

Measured: normalized growth

CC(=O)S[C@@H]1CC2=CC(=O)CC[C@]2(C)[C@H]2CC[C@@]3(C)[C@@H](CC[C@@]34CCC(=O)O4)C12 (some centres undefined)
inactive: locus YAL013W, strain DEP1, active compounds read low 1 | locus YAL021C, strain ccr4, active compounds read low 1.01 | locus YAL026C, strain drs2, active compounds read low 1.01 | locus YAL030W, strain snc1, active compounds read low 1.01 | locus YBL061C, strain skt5, active compounds read low 1.02 | locus YBR009C, strain hhf1, active compounds read low 0.98 | locus YBR021W, strain FUR4, active compounds read low 0.992 | locus YBR023C, strain chs3, active compounds read low 1.01 | locus YBR171W, strain sec66, active compounds read low 1.03 | locus YBR229C, strain ROT2, active compounds read low 0.997 | locus YBR231C, strain swc5, active compounds read low 1.04 | locus YBR279W, strain paf1, active compounds read low 1.01 | locus YCL011C, strain gbp2, active compounds read low 0.984 | locus YCL016C, strain dcc1, active compounds read low 0.993 | locus YCL029C, strain bik1, active compounds read low 1.03 | locus YCL061C, strain MRC1, active compounds read low 1.04 | locus YCL069W, strain vba3, active compounds read low 1.01 | locus YCR088W, strain abp1, active compounds read low 1.01 | locus YDL005C, strain med2, active compounds read low 1.01 | locus YDL035C, strain GPR1, active compounds read low 1.01 | locus YDL040C, strain nat1, active compounds read low 1.01 | locus YDL074C, strain BRE1, active compounds read low 1.01 | locus YDL101C, strain DUN1, active compounds read low 1.01 | locus YDL134C, strain PPH21, active compounds read low 1.01 | locus YDL185W, strain tfp1, active compounds read low 1.01 | locus YDL192W, strain arf1, active compounds read low 1.03 | locus YDR001C, strain nth1, active compounds read low 1 | locus YDR069C, strain doa4, active compounds read low 1.03 | locus YDR101C, strain arx1, active compounds read low 1.03 | locus YDR137W, strain rgp1, active compounds read low 1 | locus YDR150W, strain NUM1, active compounds read low 1 | locus YDR159W, strain sac3, active compounds read low 0.972 | locus YDR162C, strain NBP2, active compounds read low 1 | locus YDR195W, strain ref2 1.05 | locus YDR297W, strain sur2, active compounds read low 1.02 | locus YDR318W, strain mcm21, active compounds read low 1.02 | locus YDR334W, strain swr1, active compounds read low 1 | locus YDR335W, strain msn5, active compounds read low 1.02 | locus YDR388W, active compounds read low 1.03 | locus YDR392W, strain spt3, active compounds read low 0.951 | locus YDR502C, strain sam2, active compounds read low 1.02 | locus YEL003W, strain gim4, active compounds read low 1.01 | locus YEL037C, strain rad23, active compounds read low 1.01 | locus YEL061C, strain CIN8 (second series), active compounds read low 1.01 | locus YEL061C, strain CIN8, active compounds read low 0.963 | locus YER015W, strain faa2, active compounds read low 1.02 | locus YER016W, strain bim1, active compounds read low 1 | locus YER110C, active compounds read low 1.03 | locus YER111C, strain swi4, active compounds read low 1.01 | locus YER155C, strain BEM2 (second series), active compounds read low 1.07 | locus YER155C, strain BEM2, active compounds read low 1.01 | locus YER167W, strain BCK2, active compounds read low 1.01 | locus YFR010W, strain ubp6, active compounds read low 1.02 | locus YGL078C, strain dbp3, active compounds read low 1.03 | locus YGL086W, strain mad1, active compounds read low 0.998 | locus YGL167C, strain pmr1, active compounds read low 1.03 | locus YGL173C, strain kem1, active compounds read low 1.02 | locus YGL227W, strain vid30, active compounds read low 0.997 | locus YGL240W, strain doc1, active compounds read low 1.05 | locus YGL248W, strain PDE1, active compounds read low 1.01 | locus YGL253W, strain hxk2, active compounds read low 0.97 | locus YGR078C, strain PAC10, active compounds read low 0.984 | locus YGR135W, strain pre9, active compounds read low 1.02 | locus YGR252W, strain gcn5, active compounds read low 1 | locus YHR013C, strain ard1, active compounds read low 1.01 | locus YHR027C, strain rpn1, active compounds read low 1.01 | locus YHR030C, strain SLT2, active compounds read low 0.996 and 1.06 | locus YHR079C, strain IRE1 (second series), active compounds read low 1.03 | locus YHR079C, strain IRE1, active compounds read low 1.08 | locus YHR094C, strain hxt1, active compounds read low 1.03 | locus YHR129C, strain ARP1, active compounds read low 1 | locus YHR142W, strain chs7, active compounds read low 1 | locus YHR200W, strain rpn10, active compounds read low 1.02 | locus YIL066C, strain RNR3, active compounds read low 1 | locus YIL073C, strain SPO22, active compounds read low 1.05 | locus YIL125W, strain kgd1, active compounds read low 1.02 | locus YIR030C, strain dcg1, active compounds read low 1.02 | locus YJL092W, strain hpr5, active compounds read low 1.01 | locus YJL095W, strain BCK1 (second series), active compounds read low 0.996 | locus YJL095W, strain BCK1, active compounds read low 1 and 1.02 | locus YJL115W, strain asf1, active compounds read low 1.02 | locus YJL129C, strain trk1, active compounds read low 1.02 | locus YJL134W, strain LCB3, active compounds read low 1 | locus YJL154C, strain vps35, active compounds read low 1.02 | locus YJL164C, strain tpk1, active compounds read low 0.983 | locus YJL166W, strain qcr8, active compounds read low 1.04 | locus YJL168C, strain set2, active compounds read low 1.02 | locus YJL187C, strain SWE1 (second series), active compounds read low 1 | locus YJL187C, strain SWE1, active compounds read low 1.02
